The whole screen tested about 310,000 compounds, of which about 14,000 (4.5%) showed an effect of 50% or more. Effects have a minus sign here. The sample as a whole holds a higher share of strong results than the screen did.
The molecules below were run against human ether-à-go-go-related gene (hERG) potassium channel (human, UniProt Q12809) (assay: primary screen, population patch clamp on CHO cells stably expressing hERG; higher = less effect of the substance).
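Further: peak tail current of the secondary pulse compared with the same well before compound.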

human ether-à-go-go-related gene (hERG) potassium channel, sequence (Q12809 whole entry, looked up): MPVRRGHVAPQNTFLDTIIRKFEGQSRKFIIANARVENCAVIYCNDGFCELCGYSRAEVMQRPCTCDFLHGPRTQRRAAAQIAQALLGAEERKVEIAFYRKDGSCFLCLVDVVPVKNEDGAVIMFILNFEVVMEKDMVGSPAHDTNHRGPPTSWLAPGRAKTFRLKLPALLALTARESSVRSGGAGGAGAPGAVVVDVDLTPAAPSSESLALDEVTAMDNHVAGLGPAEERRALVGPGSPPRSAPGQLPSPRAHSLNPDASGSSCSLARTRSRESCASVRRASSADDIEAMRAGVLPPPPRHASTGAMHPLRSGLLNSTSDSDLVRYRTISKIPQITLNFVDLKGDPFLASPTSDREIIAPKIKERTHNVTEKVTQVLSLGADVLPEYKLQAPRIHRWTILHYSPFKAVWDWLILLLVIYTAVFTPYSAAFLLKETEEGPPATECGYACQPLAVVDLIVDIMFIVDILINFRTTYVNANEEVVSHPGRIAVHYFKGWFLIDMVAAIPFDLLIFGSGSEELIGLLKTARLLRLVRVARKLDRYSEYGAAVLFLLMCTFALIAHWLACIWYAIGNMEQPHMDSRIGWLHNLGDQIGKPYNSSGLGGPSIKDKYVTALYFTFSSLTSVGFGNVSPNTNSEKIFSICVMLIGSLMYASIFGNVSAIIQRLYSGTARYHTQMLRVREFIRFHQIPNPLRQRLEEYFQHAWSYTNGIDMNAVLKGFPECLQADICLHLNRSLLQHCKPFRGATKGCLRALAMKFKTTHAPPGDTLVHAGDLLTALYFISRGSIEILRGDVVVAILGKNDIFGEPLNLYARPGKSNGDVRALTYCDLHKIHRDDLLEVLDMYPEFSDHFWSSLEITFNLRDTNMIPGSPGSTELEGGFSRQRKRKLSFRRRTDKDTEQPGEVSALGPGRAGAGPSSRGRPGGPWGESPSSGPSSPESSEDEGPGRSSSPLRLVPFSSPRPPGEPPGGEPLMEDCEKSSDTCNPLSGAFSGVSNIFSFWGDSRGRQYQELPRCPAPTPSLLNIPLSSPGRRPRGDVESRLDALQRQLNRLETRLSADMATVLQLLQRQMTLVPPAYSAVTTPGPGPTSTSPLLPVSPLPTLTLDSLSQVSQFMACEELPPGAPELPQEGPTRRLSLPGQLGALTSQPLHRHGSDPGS

Structure (SMILES)	hERG current change (%, negative = inhibition) at 10uM
CCCCC(CC)C(=O)Nc1ccc(C#N)cc1 (stereo not drawn)	-52.5%
COc1cc2c(C(=O)Nc3ccc4c(c3)OCO4)cn(CC(C)C)c(=O)c2cc1OC	-2.44%
CC1CCCCN1S(=O)(=O)c1ccc2[nH]c(=O)cc(C(=O)NCCCN3CCCCCC3)c2c1 (stereo not drawn)	17%
Cc1nc2c(cnn2-c2ccccc2)c(=O)n1/N=C/c1ccccc1	11.9%
CCn1c(Sc2ccc([N+](=O)[O-])cn2)nnc1-c1ccco1	-66.5%
CCN(CC)CCn1c(=S)[nH]c2ccccc2c1=O	-25.6%
CCOCc1nnc(NC(=O)c2cc(C(=O)OC)cc([N+](=O)[O-])c2)s1	21.3%
Cc1cc2ccccc2n1CCNC(=O)c1cccs1	-0.757%
O=C(CSc1nc2ccccc2[nH]1)Nc1ccc(N2CCOCC2)cc1	8.65%
CCOC(=O)C1CCN(C(=O)c2cc(S(=O)(=O)N3CCOCC3)c(Cl)cc2Cl)CC1	-50.1%
CSc1nc(-c2ccc(Cl)cc2)c(C#N)c(=O)[nH]1	13.1%
CCCCCc1cc(=O)oc2c(C(CCN3CCCC3)c3cc(OC)c(OC)c(OC)c3)c(OC)cc(OC)c12 (stereo not drawn)	-65.6%
CC(C)C(NS(=O)(=O)c1ccc2c(c1)oc(=O)n2C)C(=O)N1CCN(C2CCCCC2)CC1 (stereo not drawn)	2.88%
Cc1cc(N2CCN(C(=O)OC(C)(C)C)CC2)n2ncnc2n1	-27.5%
Cc1ccccc1CN1CCN(C/C=C/c2ccccc2)CC1	8.81%
COc1ccc(C(=O)COc2ccc3ccc(=O)oc3c2)cc1	-3.32%
CCCc1noc2c1/C(=N\O)CC(CC(C)SCC)C2 (stereo not drawn)	-11.1%
N#CC(C#N)=C1C=CC=CN1/C(=C\c1ccco1)C(=O)c1ccc(Cl)cc1	-36%
Cc1ccc2c(CN3CCCCC3)cc(=O)oc2c1C	-1.49%
CC(NC(=O)Nc1ccc([N+](=O)[O-])cc1)C(c1cccs1)N1CCCC1 (stereo not drawn)	-60.1%
Oc1ccccc1C1=Nc2ncnn2C(c2ccccc2)C1 (stereo not drawn)	-16.6%

Structure (SMILES)	hERG current change (%, negative = inhibition) at 10uM
Cc1ccccc1NC(=O)CN1C(=O)CSc2ccccc21	17.3%
COc1ccccc1Nc1c2c(nc3ccc(N)cc13)CCCC2	-72.4%
COC(=O)c1[nH]c2ccc(Br)cc2c1NC(=O)CN1CCCc2ccccc21	-4.4%
CC(C)Oc1ccc(CN2CCC(n3nccc3NC(=O)CCc3ccccc3)CC2)cc1	-82.3%
N/C(=N\OC(=O)c1ccc(=O)n(Cc2ccc(Cl)cc2)c1)c1ccccn1	-33.2%
O=C(COc1ccc(-n2cnnn2)cc1)N1CCN(c2ccc(F)cc2)CC1	-71.5%
Cc1nccnc1Sc1ccccc1	22.4%
CCOc1ccc(CCN2CN(CC)CNC2=S)cc1OCC	-0.457%
Cc1c(NC(=O)c2cccs2)c(=O)n(-c2ccccc2)n1C	3.8%
CC(=O)N1CCC2(CC1)CC(=O)c1cc(Cl)ccc1O2	-55.2%
O=C(NCC(=O)N1CCN(C(=O)c2ccccc2)CC1)c1ccccc1	5.05%
O=C(NCc1ccco1)c1ccc(Cn2c(=O)c3ccccc3n(Cc3ccc(Cl)cc3)c2=O)cc1	8.16%
COc1cc(CNCC(C)C)c(Br)cc1OCC(=O)NCc1ccccc1	-10.7%
CN1CCC(N(CCc2ccccc2)C(=O)CCC(=O)O)CC1	-1.87%
CN1CCN(CCC(=O)Nc2cccc(Br)c2)CC1	-19%
CC1(C)CC(=O)C=C(Nc2cccc(F)c2)C1	17%
Cc1nnc(SCC(=O)NC2CCCc3c2cnn3-c2ccccc2F)o1 (stereo not drawn)	20.5%
COc1ccccc1N1CCN(Cc2c[nH]c3ccccc23)CC1	-55.8%
Cc1cc(NC(=O)CCN2CCN(Cc3ccccc3)CC2)ccc1Br.Cl	-28%
O=C(C1CCCN1S(=O)(=O)c1cccc2cccnc12)N1CCn2c1nc1ccccc12 (stereo not drawn)	-50.8%
CCOC(=O)C1CCCN(S(=O)(=O)c2ccc(C)cc2)C1 (stereo not drawn)	-2.86%

Structure (SMILES)	hERG current change (%, negative = inhibition) at 10uM
CN(C)CCCNCC(=O)Nc1ccc(Cl)cc1C(=O)c1ccccc1.O=C(O)C(=O)O	-69%
COc1ccccc1-n1cnc2cc(NCc3ccco3)ccc21	-20.7%
O=C(c1ccco1)N1CCC(c2nc(-c3ccc(F)cc3)no2)CC1	-41.8%
Cc1cc(C)cc(NC(=O)CSc2nc3nc(C)cc(C)n3n2)c1	-50.2%
CN(C)CCCN(Cc1cc2cc3c(cc2[nH]c1=O)OCO3)C(=S)Nc1cccc(Cl)c1	-45.7%
CCn1c(/C=C/c2cc[n+](C)cc2)nc2ccccc21.[I-]	15%
CCCN(CCC)Cc1c(C(=O)OCC)nnn1-c1nonc1N	-12.7%
Cc1oc(-c2cc(F)ccc2F)nc1CN1CCCN(C(=O)c2ccco2)CC1	-36.6%
Cc1nnc(SCC(=O)Nc2ccccc2)n1CCc1ccccc1	-33%
COc1ccccc1C(=O)Nc1ccc(OCC(=O)N2CCCCC2)cc1	-2.87%
NC(N)=NC(=O)c1nc(Cl)c(N)nc1N	-3.88%
COCCNCCCOc1ccc(Br)cc1Cl.O=C(O)C(=O)O	-31.8%
CCNC(=O)CSc1nc2cc([N+](=O)[O-])ccc2n1-c1cccc(C(F)(F)F)c1	-35.8%
O=S(=O)(NCc1ccccc1)c1ccc(Cl)c(S(=O)(=O)NCc2ccccc2)c1	-33%
COc1ccc(OCC(=O)Nc2ccc3c(c2)nc(CCn2ccccc2=O)n3C)cc1	-10.8%
COc1cc(C=Nc2c(C)cc(C)cc2C)ccc1OC(C)=O	10.6%
Cc1ccc(NC(=O)CSc2ccc(-c3ccco3)nn2)cc1	-7.67%
CC(O)[C@H]1CNC(=O)C(=O)N1CCc1cccc(F)c1 (stereo partly drawn)	21%
CCOC(=S)N/C(=N\S(C)(=O)=O)c1ccccc1	-2.92%
CCC1Oc2ccccc2N(CC(=O)NCCC2=CCCCC2)C1=O (stereo not drawn)	3.64%
Cc1noc(C)c1C(=O)OCC(=O)N1CCN(S(=O)(=O)c2ccc3ccccc3c2)CC1	-0.697%

Structure (SMILES)	hERG current change (%, negative = inhibition) at 10uM
Cc1cccc(NC(=O)c2cc3c(=O)n4ccccc4nc3s2)c1	10.8%
CC(C)CCNC(=O)CN1N=C(c2ccc(Cl)cc2)CCC1=O	-15.8%
O=C(NCc1cccs1)c1cccn2c(=O)c3sccc3nc12	-7.79%
O=C(NCCc1c[nH]c2ccccc12)/C(=C/c1ccco1)NC(=O)c1ccco1	-42.5%
O=C(/C=C\Nc1cccc(F)c1)c1cccs1	11.7%
NC(=O)C1CCCN(CC(O)COCc2ccc(Cl)cc2)C1.O=C(O)C(=O)O (stereo not drawn)	-8.86%
CCOc1cccc(C(=O)NC(=S)Nc2cccc(C)c2)c1	6.87%
Cc1ccc2oc(=O)c3cnn(CC(=O)NC4CCCCC4C)c3c2c1 (stereo not drawn)	8.43%
Cc1ccc(F)cc1NC(=O)CSCc1c(C)noc1C	-3.15%
N#C/C(=C/c1ccc(-c2cc([N+](=O)[O-])ccc2Cl)o1)C(N)=O	1.62%
NS(=O)(=O)c1ccc(NCc2ccccc2OCc2ccc(F)cc2)cc1	-17%
O=[N+]([O-])c1cccc(S(=O)(=O)Nc2ccc(S(=O)(=O)NCC3CCCO3)cc2)c1 (stereo not drawn)	-0.96%
O=[N+]([O-])c1ccc(CN2CCN(Cc3c[nH]c4ccccc34)CC2)cc1	-77.8%
O=C(N/N=C/c1ccc(Cl)cc1Cl)c1cccc(F)c1	-10.5%
CCC1=Nc2cc(C(=O)NCCN3CCOCC3)ccc2Sc2ccc(C)cc21	-82.3%
[Br-].c1ccc(Cn2c(-c3ccccc3)c[n+]3c2SCCC3)cc1	-70.9%
Cc1cccc(C(=O)Oc2ccc(/C=N/NC(=O)c3ccc(O)cc3)cc2)c1	28.6%
O=C(NCc1ccccc1F)C(=O)NCC1OCCCN1S(=O)(=O)c1cccs1 (stereo not drawn)	9.19%

Source: PMC4336329 (PLoS ONE, 2015)
